Measured values reported in the supplement of paper PMC11732987, “Enantioselective OTUD7B fragment discovery through chemoproteomics screening and high-throughput optimisation” (Communications Chemistry, 2025).

Experiments:
Assay in all cases: log2 ratio of Biotin-Ahx-Ub-VS probe labelling (fragment/DMSO); higher = less target engagement (more negative = stronger competition), active = hit call of the paper (q ≤ 0.05, log2 ratio ≤ -1)
Details in all cases: compound concentration: 200 uM; treatment time: 3 h
USP19 = target: T1, USP19 (UniProt O94966)
T1 sequence (whole entry): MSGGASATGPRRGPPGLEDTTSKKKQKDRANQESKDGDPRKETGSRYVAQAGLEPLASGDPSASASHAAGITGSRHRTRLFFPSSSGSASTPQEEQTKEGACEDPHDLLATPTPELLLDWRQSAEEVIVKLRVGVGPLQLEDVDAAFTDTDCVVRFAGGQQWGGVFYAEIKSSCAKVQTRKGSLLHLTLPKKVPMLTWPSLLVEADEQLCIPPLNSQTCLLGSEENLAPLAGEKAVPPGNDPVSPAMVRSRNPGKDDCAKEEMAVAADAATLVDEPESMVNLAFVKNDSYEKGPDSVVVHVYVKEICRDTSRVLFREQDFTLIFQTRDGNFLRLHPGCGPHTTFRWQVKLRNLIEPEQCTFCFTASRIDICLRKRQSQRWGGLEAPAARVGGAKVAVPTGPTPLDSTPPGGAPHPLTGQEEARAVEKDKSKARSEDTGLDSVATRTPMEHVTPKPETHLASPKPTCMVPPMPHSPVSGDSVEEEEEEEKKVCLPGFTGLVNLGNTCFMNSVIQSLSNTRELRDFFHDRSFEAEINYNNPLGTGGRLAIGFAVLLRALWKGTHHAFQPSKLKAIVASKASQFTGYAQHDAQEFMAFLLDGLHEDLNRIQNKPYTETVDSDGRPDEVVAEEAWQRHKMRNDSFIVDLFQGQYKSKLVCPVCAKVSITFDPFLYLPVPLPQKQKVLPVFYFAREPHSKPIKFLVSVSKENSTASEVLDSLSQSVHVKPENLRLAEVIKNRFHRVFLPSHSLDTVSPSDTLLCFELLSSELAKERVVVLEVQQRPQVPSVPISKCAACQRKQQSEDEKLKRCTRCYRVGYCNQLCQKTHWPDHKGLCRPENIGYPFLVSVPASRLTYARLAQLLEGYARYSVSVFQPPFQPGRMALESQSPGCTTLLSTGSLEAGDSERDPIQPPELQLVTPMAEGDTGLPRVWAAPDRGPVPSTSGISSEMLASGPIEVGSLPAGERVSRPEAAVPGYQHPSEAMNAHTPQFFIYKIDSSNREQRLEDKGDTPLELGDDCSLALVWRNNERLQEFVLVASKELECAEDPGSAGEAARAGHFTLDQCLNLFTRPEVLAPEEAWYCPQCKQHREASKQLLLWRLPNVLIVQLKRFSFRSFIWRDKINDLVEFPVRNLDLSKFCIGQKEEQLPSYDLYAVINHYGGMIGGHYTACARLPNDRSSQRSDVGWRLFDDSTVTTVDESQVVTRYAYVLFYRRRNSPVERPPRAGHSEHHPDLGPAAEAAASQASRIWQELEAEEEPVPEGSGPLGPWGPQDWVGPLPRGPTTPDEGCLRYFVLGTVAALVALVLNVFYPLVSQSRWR
Outline: (§1)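 Labelled DUBs from HEK293T lysate were NeutrAvidin-enriched, digested with LysC and trypsin, and run by diaPASEF LC-MS/MS. Before that, each 495 µg sample in Tris/CHAPS/IGEPAL buffer with protease inhibitors was treated in triplicate with fragment at 200 µM or vehicle for 3 h, then with Biotin-Ahx-Ub-VS at 0.5 µM final for 1 h. Values are average log2 ratios of fragment over vehicle by unpaired t-test, based on global-median-normalised Spectronaut label-free quantities from proteins with ≥2 unique peptides.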

USP22 = target: T2, USP22 (UniProt Q9UPT9)
T2 sequence (whole entry): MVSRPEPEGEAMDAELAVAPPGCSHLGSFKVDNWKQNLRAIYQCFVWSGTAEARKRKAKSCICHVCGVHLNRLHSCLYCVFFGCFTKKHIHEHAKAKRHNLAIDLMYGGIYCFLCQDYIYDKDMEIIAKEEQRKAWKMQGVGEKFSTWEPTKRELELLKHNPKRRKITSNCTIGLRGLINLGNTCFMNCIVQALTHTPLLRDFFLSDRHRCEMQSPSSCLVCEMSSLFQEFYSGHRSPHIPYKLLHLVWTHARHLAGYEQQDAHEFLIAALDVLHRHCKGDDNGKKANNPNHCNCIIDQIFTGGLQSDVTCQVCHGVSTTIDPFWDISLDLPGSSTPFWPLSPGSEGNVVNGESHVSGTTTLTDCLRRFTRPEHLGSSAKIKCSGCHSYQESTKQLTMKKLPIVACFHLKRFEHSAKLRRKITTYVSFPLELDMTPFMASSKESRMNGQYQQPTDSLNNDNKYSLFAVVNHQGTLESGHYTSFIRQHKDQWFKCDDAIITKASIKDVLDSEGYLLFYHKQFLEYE
Outline: as §1

USP24 = USP24 (UniProt Q9UPU5)
Outline: as §1

USP25 = target: T3, USP25 (UniProt Q9UHP3)
T3 sequence (whole entry): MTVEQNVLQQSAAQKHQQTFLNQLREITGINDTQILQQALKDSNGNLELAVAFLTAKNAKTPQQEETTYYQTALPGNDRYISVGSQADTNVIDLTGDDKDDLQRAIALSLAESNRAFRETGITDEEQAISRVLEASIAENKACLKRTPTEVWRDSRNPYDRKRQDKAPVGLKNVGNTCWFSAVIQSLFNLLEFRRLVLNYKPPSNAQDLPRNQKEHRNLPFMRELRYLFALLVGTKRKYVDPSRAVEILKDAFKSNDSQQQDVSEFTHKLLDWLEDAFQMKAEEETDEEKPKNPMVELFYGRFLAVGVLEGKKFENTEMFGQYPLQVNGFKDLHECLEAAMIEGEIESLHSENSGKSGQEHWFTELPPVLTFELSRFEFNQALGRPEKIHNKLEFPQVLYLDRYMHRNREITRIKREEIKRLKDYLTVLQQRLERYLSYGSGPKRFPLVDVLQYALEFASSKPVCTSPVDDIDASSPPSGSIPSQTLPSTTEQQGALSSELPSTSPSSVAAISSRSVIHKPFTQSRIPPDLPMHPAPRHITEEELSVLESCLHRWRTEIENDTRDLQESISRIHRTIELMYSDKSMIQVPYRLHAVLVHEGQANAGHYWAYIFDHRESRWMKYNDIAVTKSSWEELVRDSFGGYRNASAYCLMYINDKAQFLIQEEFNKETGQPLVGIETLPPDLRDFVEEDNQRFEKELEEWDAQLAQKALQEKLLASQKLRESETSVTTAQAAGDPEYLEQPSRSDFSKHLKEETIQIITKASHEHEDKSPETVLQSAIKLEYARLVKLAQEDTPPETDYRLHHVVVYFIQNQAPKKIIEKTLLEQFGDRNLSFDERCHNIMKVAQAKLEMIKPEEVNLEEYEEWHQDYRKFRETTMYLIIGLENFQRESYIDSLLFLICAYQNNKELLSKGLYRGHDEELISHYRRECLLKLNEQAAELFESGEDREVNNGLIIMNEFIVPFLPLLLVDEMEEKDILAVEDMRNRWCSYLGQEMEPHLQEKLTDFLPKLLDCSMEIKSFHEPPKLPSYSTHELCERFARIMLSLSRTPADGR
Outline: as §1

USP28 = target: T4, USP28 (UniProt Q96RU2)
T4 sequence (whole entry): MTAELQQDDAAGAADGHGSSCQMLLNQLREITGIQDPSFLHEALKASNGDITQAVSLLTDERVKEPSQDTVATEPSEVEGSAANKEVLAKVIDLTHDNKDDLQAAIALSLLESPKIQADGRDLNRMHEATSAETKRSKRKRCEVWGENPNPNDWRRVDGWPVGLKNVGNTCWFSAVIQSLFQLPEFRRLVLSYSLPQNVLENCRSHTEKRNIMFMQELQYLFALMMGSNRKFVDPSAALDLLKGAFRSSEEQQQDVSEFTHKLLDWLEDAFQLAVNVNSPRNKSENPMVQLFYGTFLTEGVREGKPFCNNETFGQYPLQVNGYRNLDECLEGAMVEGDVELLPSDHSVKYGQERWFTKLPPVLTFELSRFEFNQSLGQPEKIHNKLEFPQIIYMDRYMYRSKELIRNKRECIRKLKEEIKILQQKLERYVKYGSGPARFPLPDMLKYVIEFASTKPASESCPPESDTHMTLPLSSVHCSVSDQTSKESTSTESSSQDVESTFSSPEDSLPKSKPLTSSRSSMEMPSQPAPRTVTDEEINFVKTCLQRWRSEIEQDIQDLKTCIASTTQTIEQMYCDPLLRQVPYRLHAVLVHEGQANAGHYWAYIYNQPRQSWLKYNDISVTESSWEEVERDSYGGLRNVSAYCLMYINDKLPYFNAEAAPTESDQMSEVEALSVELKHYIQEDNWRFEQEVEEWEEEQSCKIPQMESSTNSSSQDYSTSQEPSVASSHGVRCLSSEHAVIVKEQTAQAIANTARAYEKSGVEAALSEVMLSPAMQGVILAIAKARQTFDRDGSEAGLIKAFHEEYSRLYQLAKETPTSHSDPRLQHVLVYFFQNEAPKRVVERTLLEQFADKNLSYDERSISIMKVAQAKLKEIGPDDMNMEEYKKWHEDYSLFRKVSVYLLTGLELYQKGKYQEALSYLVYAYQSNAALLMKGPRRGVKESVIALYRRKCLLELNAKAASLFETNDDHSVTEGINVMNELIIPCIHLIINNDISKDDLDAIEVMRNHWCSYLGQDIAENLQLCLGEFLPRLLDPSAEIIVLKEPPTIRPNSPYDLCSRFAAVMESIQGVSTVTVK
Outline: as §1

Measured: log2 ratio of Biotin-Ahx-Ub-VS probe labelling

Sequence of USP24 (Q9UPU5 whole entry): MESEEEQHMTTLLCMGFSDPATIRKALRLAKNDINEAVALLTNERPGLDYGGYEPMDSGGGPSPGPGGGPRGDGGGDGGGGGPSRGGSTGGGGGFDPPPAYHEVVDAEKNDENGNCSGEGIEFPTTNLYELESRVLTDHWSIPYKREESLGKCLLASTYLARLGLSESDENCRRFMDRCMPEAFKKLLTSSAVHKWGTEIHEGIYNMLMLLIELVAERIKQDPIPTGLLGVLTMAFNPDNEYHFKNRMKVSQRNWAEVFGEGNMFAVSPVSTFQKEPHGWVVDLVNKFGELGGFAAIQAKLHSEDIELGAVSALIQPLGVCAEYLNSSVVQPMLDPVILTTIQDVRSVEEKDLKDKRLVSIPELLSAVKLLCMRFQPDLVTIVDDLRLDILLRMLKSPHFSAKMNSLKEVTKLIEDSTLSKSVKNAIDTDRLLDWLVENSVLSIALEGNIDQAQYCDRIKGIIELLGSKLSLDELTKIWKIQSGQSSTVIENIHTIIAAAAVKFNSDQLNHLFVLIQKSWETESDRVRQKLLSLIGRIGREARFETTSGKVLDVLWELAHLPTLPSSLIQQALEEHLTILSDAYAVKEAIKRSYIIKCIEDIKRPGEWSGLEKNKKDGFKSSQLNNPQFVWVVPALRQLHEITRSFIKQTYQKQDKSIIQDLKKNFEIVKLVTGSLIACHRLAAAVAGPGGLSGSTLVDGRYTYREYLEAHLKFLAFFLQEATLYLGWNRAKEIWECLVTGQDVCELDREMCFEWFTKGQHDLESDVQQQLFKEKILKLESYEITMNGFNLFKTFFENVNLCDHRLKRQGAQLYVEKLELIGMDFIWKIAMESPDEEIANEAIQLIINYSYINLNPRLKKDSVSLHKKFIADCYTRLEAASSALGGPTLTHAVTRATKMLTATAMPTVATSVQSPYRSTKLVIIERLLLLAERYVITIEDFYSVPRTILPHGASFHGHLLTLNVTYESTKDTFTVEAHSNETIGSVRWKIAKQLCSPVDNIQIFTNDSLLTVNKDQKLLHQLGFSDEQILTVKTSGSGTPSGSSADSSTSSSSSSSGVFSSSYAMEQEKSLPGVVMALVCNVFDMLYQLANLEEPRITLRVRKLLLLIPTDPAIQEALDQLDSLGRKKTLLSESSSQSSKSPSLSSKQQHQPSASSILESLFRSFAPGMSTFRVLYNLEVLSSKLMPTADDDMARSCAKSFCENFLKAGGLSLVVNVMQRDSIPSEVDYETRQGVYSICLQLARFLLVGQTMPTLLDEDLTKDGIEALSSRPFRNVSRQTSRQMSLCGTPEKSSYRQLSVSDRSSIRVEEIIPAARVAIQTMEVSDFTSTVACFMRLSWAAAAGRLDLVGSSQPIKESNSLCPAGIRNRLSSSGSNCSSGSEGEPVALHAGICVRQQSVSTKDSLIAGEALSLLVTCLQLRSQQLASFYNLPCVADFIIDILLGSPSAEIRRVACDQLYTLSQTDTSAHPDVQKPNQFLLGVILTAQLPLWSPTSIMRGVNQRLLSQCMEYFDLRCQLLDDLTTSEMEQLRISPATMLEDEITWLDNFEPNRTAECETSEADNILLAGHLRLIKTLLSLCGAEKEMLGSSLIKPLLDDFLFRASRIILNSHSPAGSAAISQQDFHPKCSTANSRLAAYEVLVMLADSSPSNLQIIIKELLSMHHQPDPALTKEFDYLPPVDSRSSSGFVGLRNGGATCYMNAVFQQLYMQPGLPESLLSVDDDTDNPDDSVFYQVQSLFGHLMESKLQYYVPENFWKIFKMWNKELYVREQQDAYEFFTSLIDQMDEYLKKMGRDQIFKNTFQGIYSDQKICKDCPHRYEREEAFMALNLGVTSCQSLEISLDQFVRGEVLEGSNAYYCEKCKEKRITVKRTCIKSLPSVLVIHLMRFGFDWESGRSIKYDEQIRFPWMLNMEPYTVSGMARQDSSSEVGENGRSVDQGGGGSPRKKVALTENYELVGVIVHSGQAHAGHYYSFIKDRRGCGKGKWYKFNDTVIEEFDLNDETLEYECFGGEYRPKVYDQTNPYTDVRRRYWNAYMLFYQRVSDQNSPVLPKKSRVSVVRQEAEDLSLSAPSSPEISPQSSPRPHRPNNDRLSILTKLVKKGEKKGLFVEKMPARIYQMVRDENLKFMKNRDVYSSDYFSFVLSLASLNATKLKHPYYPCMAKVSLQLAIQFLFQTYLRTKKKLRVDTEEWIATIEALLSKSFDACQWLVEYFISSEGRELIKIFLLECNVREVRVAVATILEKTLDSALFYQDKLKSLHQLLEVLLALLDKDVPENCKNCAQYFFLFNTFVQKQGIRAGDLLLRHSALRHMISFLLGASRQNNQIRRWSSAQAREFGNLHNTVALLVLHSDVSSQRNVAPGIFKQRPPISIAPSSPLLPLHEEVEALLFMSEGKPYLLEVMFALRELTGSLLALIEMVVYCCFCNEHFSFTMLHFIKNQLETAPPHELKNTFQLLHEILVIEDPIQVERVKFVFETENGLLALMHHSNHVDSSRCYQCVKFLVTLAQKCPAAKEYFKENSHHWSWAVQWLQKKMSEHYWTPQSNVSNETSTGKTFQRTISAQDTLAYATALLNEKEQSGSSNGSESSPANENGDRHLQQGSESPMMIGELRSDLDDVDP

Cc1nc(CN2CCN(C(=O)CCl)CC2)cs1
inactive: USP19 -0.347 | USP22 -0.169 | USP24 -0.513 | USP25 -0.212 | USP28 -0.543
